According to ChEMBL document CHEMBL4888484, “Replenishing the malaria drug discovery pipeline: Screening and hit evaluation of the MMV Hit Generation Library 1 (HGL1) against asexual blood stage Plasmodium falciparum ,using a nano luciferase reporter read-out” (2022):
Among all 4,800 compounds or so, about 410 (8.5%) showed an effect of 50% or more. The sample as a whole holds a higher share of strong results than the screen did.

What follows are compounds tested on Plasmodium falciparum (assay: Confirmatory screen in NF54 pLDH assay, in single point, at 2uM, 72h). Conditions: timepoint 72 hour.
Type: functional, Erythrocyte

| Structure (SMILES) | % Inhibition [%] |
| --- | --- |
| Cc1noc(Cl)c1CC(=O)N1CCCC(C)(C)CC1 | 20 |
| CCOC(=O)c1nc[nH]c1-n1nc(C)cc1C | 7 |
| O=C(CN1CCN(Cc2cccc(Cl)c2)C1=O)N1CCN(c2ccccc2)CC1 | 4 |
| CC(C)CCn1nnnc1[C@]1(N(C)C)CCCN(C(=O)c2cccn2C)C1 | -12 |
| C[C@@]1(C(=O)NCc2ccccc2)Cn2nc(-c3ccccc3)cc2C(=O)N1c1ccc2c(c1)OCCO2 | 36 |
| CCOc1cc(C(=O)Nc2ccc3nc4c(c(Nc5ccc(OC)c(OC)c5)c3c2)CCCC4)cc(OCC)c1OCC | 103 |
| O=C1C[C@@H](C(=O)N2CCC3(CCCCC3)C2)CCN1 | 10 |
| Cc1cnc(CC[C@H]2CCCN2C(=O)CCn2ccnc2)n1C | 7 |
| CN1CCC(N2CCC(CN(Cc3ccncc3)Cc3c(F)cccc3Cl)CC2)CC1 | 99 |
| O=C(NCc1cccc(F)c1)[C@H]1CCCN(c2nc3ccccc3n(Cc3ccccc3)c2=O)C1 | 5 |
| C[C@@H](C1CCCC1)N1C(=O)NC(CC(F)(F)F)C1=O (some centres undefined) | -23 |
| O=C(C1CN(c2ncc(C(F)(F)F)cc2Cl)C1)N1CCCC1 | 11 |
| COc1ccc2cc3n(c2c1)C[C@](C(=O)NC1CCCCCC1)(c1ccccc1)N(Cc1ccccc1Cl)C3=O | 13 |
| CCC1(CC)NC(=O)N(CC(=O)Nc2cccc(CC(=O)OC)n2)C1=O | -20 |
| CC[C@@H](Cc1ccccc1Br)C(=O)NCCC(N)=O | -6 |
| Cc1noc([C@H]2CCCN(C(=O)c3cc4c(s3)CCC4)C2)n1 | -5 |
| Cc1nn(Cc2cccc(F)c2)c(C)c1NC(=O)c1cccc(COc2ccc(Br)cc2)c1 | 16 |
| Cc1[nH]c2ncnc(NC(=O)c3cccc(-n4ccnn4)c3)c2c1C | 12 |
| Oc1nc(-c2cccc(C(F)(F)F)c2)sc1-c1ccccc1 | 2 |
| COc1ccccc1CNC(=O)c1cnn2c3c(cnc12)CCCC3 | -2 |
| O=C(Nc1ccc(N2CCn3c(nc4cc(Cl)ccc43)C2)cc1)NC1CCCCC1 | -13 |
| Cc1ccc(F)cc1S(=O)(=O)N1CC[C@]2(CCN(c3cccnc3)C2)C1 | -20 |
| C[C@@H]1CN(CCN(C)C(=O)Nc2nc(C3CC3)cs2)C[C@H](C)O1 | 9 |

| Structure (SMILES) | % Inhibition [%] |
| --- | --- |
| Cc1cc2c(OC[C@@H](O)CN3CCOCC3)cccc2[nH]1 | -7 |
| COc1ccc(C(=O)N(CCO)CCN2CCOCC2)c(OC2CCCC2)c1 | 11 |
| CCc1ccc2ncc(C(=O)c3ccc(Cl)cc3)c(O)c2c1 | 1 |
| CCOc1cccc(NCc2c(N)ncnc2OC)c1 | 13 |
| Cc1cc2n(n1)C(C(F)(F)F)CCN2C(=O)C(C)N1C(=O)C2CCCCC2C1=O (centres undefined) | 4 |
| Cc1ccccc1-c1cc2c(N3CCN(C4CCCCC4)CC3)nccn2n1 | 4 |
| N#Cc1cc(S(=O)(=O)NCCN(C2CC2)S(=O)(=O)c2ccc(Cl)c(C#N)c2)ccc1Cl | 86 |
| COc1ccc(CC(=O)Nc2cc(C)n(-c3cccc(Cl)c3)n2)cc1 | 93 |
| O=C(Nc1[nH]c(=O)ncc1F)c1cccc2ccccc12 | 72 |
| Brc1ccc2c(c1)C1CCCCC1N2 (centres undefined) | 9 |
| Cn1c(-c2ccc(Cl)c(Cl)c2)c[n+](CC(=O)c2ccc(-c3ccccc3)cc2)c1N | 9 |
| O=C(Cn1cccn1)Nc1cccc(S(=O)(=O)N2CCCC2)c1 | -8 |
| CC(C)(C)NC(=O)CNC(=O)c1cccc(F)c1 | -8 |
| Cc1c(C)n(C[C@@H](O)CNC2CCCC2)c2c(Cl)cccc12 | -18 |
| COCCCNC(=O)C1CCN(c2c(C)n(-c3ccccc3)c(=O)n(CC(C)C)c2=O)CC1 | 5 |
| C[C@H](C(=O)Nc1nccn2ccnc12)c1ccccc1 | 3 |
| O=C1CCN(C(=O)COc2ccc(-c3ccccc3)cc2Cl)CCN1 | -12 |
| O=C(NC[C@H]1CCS(=O)(=O)C1)c1ccc2[nH]c3c(c2c1)CCCC3 | -6 |
| COc1ccc(CC2C(O)C(Cc3ccc(OC)cc3)C3CCC2N3C)cc1 (centres undefined) | 6 |
| CS(=O)(=O)N1CCC(C(=O)Nc2c(C(N)=O)sc3nc(C(F)F)cc(C4CC4)c23)CC1 | 5 |
| Cc1ccc(-c2nn3c([C@H]4CCCN(C)C4)nnc3s2)cc1C | -8 |
| CCOc1cc(-c2cc(-c3ccccc3O)nc3ccc4ccccc4c23)cc(Br)c1O | 92 |
| C=CCOc1cc(C(=O)N2CCCCC2)cc2occc12 | 11 |

| Structure (SMILES) | % Inhibition [%] |
| --- | --- |
| CCOc1cc(CNc2cccc3ccccc23)cc(Br)c1OCC(=O)NC(C)(C)C | 91 |
| O=C(Nc1ccccc1Cl)Nc1cccc2c(-c3ccccc3)c(C(=O)N3CCOCC3)[nH]c12 | 12 |
| O=C(NCCc1ccc(O)cc1)c1ccc2n[nH]c(=O)n2c1 | -20 |
| COc1ccc(S(=O)(=O)N2CCN(S(=O)(=O)c3ccc(OC)cc3)C2)cc1 | -2 |
| CN(C)c1ccc2c(c1)CN(C(=O)c1ccccc1S(C)(=O)=O)CC2 | -5 |
| COc1ccc(-n2nc(C)c3c2NC(=O)C[C@@H]3c2ccccc2OCC(C)C)nn1 | -1 |
| COC(=O)c1ccccc1NC(=O)NCCn1nnc2cc(S(=O)(=O)N(C)C)ccc21 | 32 |
| O=C1NC2(CCCC2)Nc2ccccc21 | 2 |
| Cc1cc(N2CCn3c(nc4ccccc43)C2)ccc1NC(=O)C1CCCCC1 | 14 |
| CCn1nccc1C(=O)N1CC[C@H](CC(=O)NCc2ccncc2)C1 | 6 |
| c1ncc(N2CCN3CCC[C@H]3C2)nc1OCC1CCCC1 | -16 |
| O=C1c2ccccc2[C@@H](Nc2ccc3c(c2)OCCO3)N1c1ccccn1 | -8 |
| O=C(N[C@H]1CCOC1=O)OCc1ccccc1 | -4 |
| O=C(NS(=O)(=O)C1CCOCC1)c1csc(-c2ccco2)n1 | -10 |
| COC(=O)c1c(NC(C)=O)c2cc(NC3CCOCC3)cnc2n1CCc1ccc(OC)cc1 | 61 |
| CC(C)(C)c1nc(Cn2cnc3ncc(Br)cc32)no1 | 6 |
| CC(C)[C@@H]1CC[C@H](C)C[C@H]1OC(=O)Cn1cc(-c2ccc(Cl)cc2)[n+]2c1CCC2 | 75 |
| COC(=O)C12CCC(C(=O)NC[C@H]3CCCOC3)(CC1)CC2 | 2 |
| CCC(=O)N1CCC(Nc2cccc(-c3nc(C4CC4)n[nH]3)c2)CC1 | -24 |
| CC[C@@]1(C)CCCN(C(=O)Cc2c(C)noc2Cl)C1 | 87 |
| Cc1c(-c2nn(-c3nc(C4CC4)cc(C(F)(F)F)n3)c(-c3cnn(C)c3C)c2Cl)cnn1C | 14 |
| Oc1ccc2ncccc2c1[C@@H](Nc1ccccn1)c1cccc(Br)c1 | 77 |
| O=C(N[C@H]1CC12CC2)c1ccncc1F | -22 |
